Laboratory results reported in PubChem BioAssay AID2073 (Sanford-Burnham Center for Chemical Genomics, 2009).
In all, about 290,000 compounds went through this assay and about 570 (0.2%) were called active. Inconclusive results (about 1%) are left out. Rule as the data show it: active = inhibition mostly above about 51% (no sharp cut-off); inconclusive = no clear call, values can overlap the other calls; inactive = mostly below about 53%. What follows is part of a selection rich in actives, with near analogues and random picks from the rest.

Biological target: Voltage-dependent N-type calcium channel subunit alpha-1B (Homo sapiens) (UniProt Q00975)
Test: inhibitors of Mint1-CaV2.2 protein interaction, biochemical, HTRF (AID 2073)
Details: at 20 µM, stronger effect = higher value
[1] = measured here: average of repeat tests

Voltage-dependent N-type calcium channel subunit alpha-1B (Homo sapiens), sequence (Q00975 whole entry, looked up): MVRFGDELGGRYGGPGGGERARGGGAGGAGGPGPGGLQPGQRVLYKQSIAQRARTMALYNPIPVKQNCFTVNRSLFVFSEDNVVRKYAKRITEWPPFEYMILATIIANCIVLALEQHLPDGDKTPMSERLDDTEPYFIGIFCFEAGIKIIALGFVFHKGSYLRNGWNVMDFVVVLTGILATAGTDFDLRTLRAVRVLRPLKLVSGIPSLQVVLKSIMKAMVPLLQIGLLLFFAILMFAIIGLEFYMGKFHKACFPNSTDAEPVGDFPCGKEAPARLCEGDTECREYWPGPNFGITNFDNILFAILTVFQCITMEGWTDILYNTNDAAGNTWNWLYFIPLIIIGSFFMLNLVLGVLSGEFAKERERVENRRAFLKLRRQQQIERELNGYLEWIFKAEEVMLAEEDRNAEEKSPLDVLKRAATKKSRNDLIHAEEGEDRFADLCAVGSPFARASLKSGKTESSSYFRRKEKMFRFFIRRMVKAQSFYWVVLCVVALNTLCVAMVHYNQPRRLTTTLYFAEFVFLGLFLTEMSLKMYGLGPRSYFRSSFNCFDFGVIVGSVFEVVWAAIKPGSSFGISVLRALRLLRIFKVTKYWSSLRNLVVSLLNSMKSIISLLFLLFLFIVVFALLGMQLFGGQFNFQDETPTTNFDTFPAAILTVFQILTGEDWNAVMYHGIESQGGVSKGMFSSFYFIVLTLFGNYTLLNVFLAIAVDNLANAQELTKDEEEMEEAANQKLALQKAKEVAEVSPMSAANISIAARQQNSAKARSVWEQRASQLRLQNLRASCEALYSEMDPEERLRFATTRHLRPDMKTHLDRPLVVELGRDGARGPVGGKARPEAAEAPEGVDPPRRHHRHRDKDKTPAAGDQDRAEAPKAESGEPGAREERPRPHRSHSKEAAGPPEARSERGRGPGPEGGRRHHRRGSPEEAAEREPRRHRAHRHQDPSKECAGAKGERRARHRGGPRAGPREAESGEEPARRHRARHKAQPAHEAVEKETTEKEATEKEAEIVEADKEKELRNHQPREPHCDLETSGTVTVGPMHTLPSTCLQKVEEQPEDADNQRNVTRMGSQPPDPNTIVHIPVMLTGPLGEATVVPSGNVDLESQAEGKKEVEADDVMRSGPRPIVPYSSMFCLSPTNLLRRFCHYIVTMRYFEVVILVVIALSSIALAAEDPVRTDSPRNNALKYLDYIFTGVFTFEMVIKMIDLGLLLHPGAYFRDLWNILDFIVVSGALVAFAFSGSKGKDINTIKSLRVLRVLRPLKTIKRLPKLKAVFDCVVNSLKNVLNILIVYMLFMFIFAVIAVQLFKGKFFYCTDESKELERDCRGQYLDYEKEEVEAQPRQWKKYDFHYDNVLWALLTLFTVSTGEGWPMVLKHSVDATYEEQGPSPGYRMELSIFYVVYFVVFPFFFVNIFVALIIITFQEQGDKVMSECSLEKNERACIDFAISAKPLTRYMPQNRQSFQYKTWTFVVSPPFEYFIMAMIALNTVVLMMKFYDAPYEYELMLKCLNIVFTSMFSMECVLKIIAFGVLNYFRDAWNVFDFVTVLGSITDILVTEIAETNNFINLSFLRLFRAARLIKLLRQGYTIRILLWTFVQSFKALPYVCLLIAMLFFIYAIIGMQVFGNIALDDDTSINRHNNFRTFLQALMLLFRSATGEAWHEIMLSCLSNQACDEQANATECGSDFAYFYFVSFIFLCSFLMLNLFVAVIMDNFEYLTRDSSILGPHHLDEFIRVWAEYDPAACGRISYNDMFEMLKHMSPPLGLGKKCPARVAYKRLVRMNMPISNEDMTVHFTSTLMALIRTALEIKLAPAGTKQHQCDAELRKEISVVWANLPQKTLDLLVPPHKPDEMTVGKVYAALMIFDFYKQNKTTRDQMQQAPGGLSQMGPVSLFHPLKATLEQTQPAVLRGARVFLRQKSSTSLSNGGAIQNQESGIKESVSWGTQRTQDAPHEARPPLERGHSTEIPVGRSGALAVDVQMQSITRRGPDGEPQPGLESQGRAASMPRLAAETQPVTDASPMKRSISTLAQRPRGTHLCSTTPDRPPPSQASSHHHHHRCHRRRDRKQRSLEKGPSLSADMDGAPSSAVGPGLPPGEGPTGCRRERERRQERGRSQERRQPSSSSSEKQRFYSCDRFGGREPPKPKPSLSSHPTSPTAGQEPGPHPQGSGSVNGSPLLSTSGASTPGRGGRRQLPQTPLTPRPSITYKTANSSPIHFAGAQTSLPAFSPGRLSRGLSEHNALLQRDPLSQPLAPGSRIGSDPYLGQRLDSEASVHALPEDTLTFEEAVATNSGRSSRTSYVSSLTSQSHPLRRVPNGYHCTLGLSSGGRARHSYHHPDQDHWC

| Structure (SMILES) | inhibition | inhibition [1] |
| --- | --- | --- |
| CN(C)P1(N(C)C)=NC(C(F)(F)F)=NC(C(F)(F)F)=N1 | 2.9% (inactive) | – |
| CC(C)n1c(=O)c(C=Nc2ccc(Cl)cc2)c(O)n(Cc2ccco2)c1=O | 63.2% (inactive) | 17.6% |
| CC(C)n1c(=O)c(C=Nc2ccc(Br)cc2)c(O)n(Cc2ccco2)c1=O | 59.1% (active) | – |
| CNC(=S)N(C)CCc1cc2c(c(OC)c1C=C1C(=O)NC(=O)NC1=O)OCO2 | 50.6% (active) | – |
| O=C(O)CCn1cc(C=C2C(=O)NC(=S)NC2=O)c(-c2cccc(Br)c2)n1 | 75.7% (active) | – |
| COc1cccc(-n2c(/C=C/c3ccc(O)c(O)c3)nc3ccccc3c2=O)c1 | 62.6% (active) | – |
| COc1ccc(Cl)cc1N=Cc1c(O)n(C)c(=O)n(C)c1=O | 15.7% (inactive) | – |
| CCc1ccc(N2C(=O)NC(=O)/C(=C/c3cccn3CCOc3ccc(C)cc3)C2=O)cc1 | 17.5% (inactive) | – |
| O=C1C2(c3ccccc3)CN3CN(C2)CC1(c1ccccc1)C3 | -5.2% (inactive) | – |
| Cc1oc(-c2ccccc2)nc1CN1C(=O)CN=C(c2ccccc2)c2ccccc21 | -1.1% (inactive) | – |
| N#CC(C#N)=Cc1ccc(C=C(C#N)C#N)cc1 | 19.1% (inactive) | – |
| CCC(=O)Nc1ccccc1 | -4.1% (inactive) | – |
| O=c1[nH]c(=S)n(-c2ccccc2Cl)c(O)c1C=NCCN1CCNCC1 | -0.4% (inactive) | – |
| CCCCCCn1c(O)c(C=NCCN2CCOCC2)c(=O)[nH]c1=O | -1.8% (inactive) | – |
| CCc1ccc(/C=C(/C#N)C(N)=S)cc1 | 84.5% (active) | – |
| CN1C(=O)C(=Cc2ccc(OCCN(C)c3ccccn3)cc2)C(=O)N(C)C1=O | 3.3% (inactive) | – |
| O=C(CN1CC(c2ccccc2)CC1=O)NCc1ccc(F)cc1 (stereo not drawn) | -3.7% (inactive) | – |
| CNC(=S)N(C)CCc1cc2c(c(OC)c1/C=C1/C(=O)NC(=O)N(C)C1=O)OCO2 | 6.3% (inactive) | – |
| COc1c(C=C2C(=O)NC(=O)NC2=O)c(CCN(C)C(=O)c2ccccc2)cc2c1OCO2 | 15.8% (inactive) | – |
| O=C1NC(=O)C(CCc2ccncc2)(CCc2ccccn2)C(=O)N1c1ccc(Br)cc1 (stereo not drawn) | 16.2% (inactive) | – |
| C[n+]1ccc(-c2ccncc2)cc1 | 6.3% (inactive) | – |
| CC(=O)N1CCN(Cc2ccc(Cl)nc2)CC1 | 5.2% (inactive) | – |
| COc1ccc(CC[n+]2cc(/N=C(\C)[O-])on2)cc1OC | 11.6% (inactive) | – |
| NP(=O)(OCCCc1ccccc1)Oc1ccc(Cl)cc1 (stereo not drawn) | 2.9% (inactive) | – |
| CN1CCN(C(=O)Cc2ccccc2)CC1 | 5.6% (inactive) | – |
| COc1ccc(N=Nc2c(O)[nH]c(=S)[nH]c2=O)cc1 | -13.3% (inactive) | – |
| C=Cn1ccnc1P(=S)(c1ccc(Cl)cc1)c1nccn1C=C | 4.2% (inactive) | – |
| Cc1cc(/C=C2\C(=O)NC(=O)N(C)C2=O)c(C)n1-c1ccc2c(c1)OCO2 | 0.4% (inactive) | – |

| Structure (SMILES) | inhibition | inhibition [1] |
| --- | --- | --- |
| COc1cc(Br)c(CNCCc2ccc3c(c2)OCO3)cc1OC | -3.9% (inactive) | – |
| O=C(O)CCn1cc(C=C2C(=O)NC(=O)NC2=O)c(-c2ccc(Br)cc2)n1 | 11.7% (inactive) | – |
| O=C1CC(=O)N(c2cccc(Br)c2)C(=O)N1 | 3.7% (inactive) | – |
| O=c1c2ccccc2nc(/C=C/c2ccc(O)c(O)c2)n1-c1ccccc1 | 33.3% (inactive) | – |
| Cc1ccc(NC(=O)c2cn(CCC#N)nc2-c2ccc3c(c2)OCCO3)c([N+](=O)[O-])c1 | -4.2% (inactive) | – |
| CC(C)n1c(=O)c(C=Nc2ccc(F)cc2)c(O)n(Cc2ccco2)c1=O | 14.1% (inactive) | – |
| O=C1NC(=S)N(Cc2ccco2)C(=O)/C1=C\c1cccs1 | 76.9% (active) | – |
| O=C1NC(=O)N(Cc2ccc(F)cc2)C(=O)/C1=C/c1cccs1 | 29.5% (inactive) | – |
| C=CCN1C(=O)/C(=C/c2cccs2)C(=O)NC1=S | -17.9% (inactive) | – |
| CSc1nc(N)c(N=Nc2ccc([As](=O)(O)O)cc2)c(=O)[nH]1 | 58.9% (active) | – |
| Cc1c(C=C2C(=O)N(C)C(=S)N(C)C2=O)c2ccccc2n1CC(=O)NCC1CCCO1 (stereo not drawn) | -5.7% (inactive) | – |
| O=C1/C(=C\c2ccc([N+](=O)[O-])cc2)N2CCC1CC2 | -2.4% (inactive) | – |
| O=C(O)CCn1cc(C=C2C(=O)NC(=O)NC2=O)c(-c2cc3ccccc3oc2=O)n1 | 42.3% (inactive) | – |
| CC(C)C[C@H]1C(=O)N2CCCC2[C@]2(O)O[C@](NC(=O)[C@@H]3C=C4c5cccc6[nH]cc(c56)CC4N(C)C3)(C(C)C)C(=O)N12 (stereo partly drawn) | 67.7% (inactive) | 31.4% |
| CCOP(=O)(OCC)/C(C#N)=C/c1ccc(Br)cc1 | 3.7% (inactive) | – |
| CN(C)C(=S)SSC(=S)N(C)C | 78% (active) | – |
| CC(C)[C@@]1(NC(=O)[C@@H]2C=C3c4cccc5[nH]cc(c45)C[C@H]3N(C)C2)O[C@@]2(O)[C@@H]3CCCN3C(=O)[C@H](Cc3ccccc3)N2C1=O | 66.3% (active) | – |
| CCCCC/C=C\C/C=C\C/C=C\C/C=C\CCCC(=O)Nc1ccc(O)cc1 | 51% (active) | – |
| CCN(CC)C(=O)c1ccc(NC(=O)CCCSc2ccccc2)cc1 | -3.4% (inactive) | – |
| CC(C)[C@H]1C(=O)N2CCC[C@H]2[C@]2(O)O[C@](NC(=O)[C@@H]3C=C4c5cccc6[nH]cc(c56)C[C@H]4N(C)C3)(C(C)C)C(=O)N12 | 69.1% (inactive) | 26.9% |
| COc1ccc(-n2c(/C=C/c3ccc(O)c(O)c3)nc3ccccc3c2=O)cc1 | 40.5% (inactive) | – |
| O=[As](O)(O)c1ccc(N=Nc2ccc(O)cc2)cc1 | 15.6% (inactive) | – |
| O=C(Cc1ccc(Br)cc1)N1CCN(Cc2ccccc2)CC1 | 9.2% (inactive) | – |
| COc1cc2c(c(OC)c1)C(=O)OC(C)CCCC(=O)CCCCC2 (stereo not drawn) | 7.1% (inactive) | – |
| Cc1cc(C=C2C(=O)NC(=O)NC2=O)c(C)n1-c1ccc2c(c1)OCO2 | 16.8% (inactive) | – |
| CC(C)CC(NC(=O)C1CCCCC1)C(=O)N1CCC2(CC1)OCCO2 (stereo not drawn) | -0.4% (inactive) | – |
| Cc1cc(C=C2C(=O)NC(=S)NC2=O)c(C)n1-c1ccc2c(c1)OCO2 | 53.2% (active) | – |
